Experimental data from PubChem BioAssay (NCATS).
Inconclusive results are not listed. The source made the active and inactive calls. Calls follow the shape of the dose curve; as a rule, active = well fitted curve in the direction sought with a large enough effect; inconclusive = small, poorly fitted or top-dose-only effect, or another doubt; inactive = no such curve, though single readings can be large; an effect the other way counts as inactive or inconclusive.

How the values were obtained:
[1] = biological target: Rap guanine nucleotide exchange factor 3 (Homo sapiens) (UniProt O95398); assay: Confirmatory qHTS for antagonist of cAMP-regulated guanine nucleotide exchange factor 3 (EPAC1) (AID 1645880); also: nearly all actives have a fitted effect of over 55% in size; also: potency is read from the fitted curve at half-maximal effect
Chain of Rap guanine nucleotide exchange factor 3 (Homo sapiens) (O95398 whole entry, looked up): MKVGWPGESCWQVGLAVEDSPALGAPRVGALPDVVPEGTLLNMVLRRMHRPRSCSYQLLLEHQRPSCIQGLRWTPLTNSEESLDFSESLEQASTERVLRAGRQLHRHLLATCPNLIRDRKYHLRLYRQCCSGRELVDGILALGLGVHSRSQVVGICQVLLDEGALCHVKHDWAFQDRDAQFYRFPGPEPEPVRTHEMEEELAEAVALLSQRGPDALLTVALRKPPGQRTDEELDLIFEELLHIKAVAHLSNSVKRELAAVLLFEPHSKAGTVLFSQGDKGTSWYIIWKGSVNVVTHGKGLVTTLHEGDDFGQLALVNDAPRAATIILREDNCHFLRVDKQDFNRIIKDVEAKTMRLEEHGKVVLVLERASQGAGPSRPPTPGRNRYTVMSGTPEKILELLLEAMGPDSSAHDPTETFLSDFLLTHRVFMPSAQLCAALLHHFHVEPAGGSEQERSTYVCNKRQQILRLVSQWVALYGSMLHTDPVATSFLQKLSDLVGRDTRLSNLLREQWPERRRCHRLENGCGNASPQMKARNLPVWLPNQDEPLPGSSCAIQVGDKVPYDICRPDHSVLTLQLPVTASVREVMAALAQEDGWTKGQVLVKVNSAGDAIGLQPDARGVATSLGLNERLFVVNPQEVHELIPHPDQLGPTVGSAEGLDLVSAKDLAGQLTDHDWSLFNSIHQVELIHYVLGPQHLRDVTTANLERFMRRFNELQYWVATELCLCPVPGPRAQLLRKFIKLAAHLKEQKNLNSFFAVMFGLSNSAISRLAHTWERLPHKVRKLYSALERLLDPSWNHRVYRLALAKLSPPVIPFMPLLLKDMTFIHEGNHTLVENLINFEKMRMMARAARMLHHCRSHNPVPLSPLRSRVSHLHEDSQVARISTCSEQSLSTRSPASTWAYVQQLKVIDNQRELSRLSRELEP
Summary of the method: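 Released BODIPY-GDP fluoresces less than Rap1-bound BODIPY-GDP; the signal is followed at 480/540 nm at 5-min intervals over 30 min, after 5 min at room temperature. Reactions contain 100 nM EPAC1, 250 nM RAP1B-BODIPY-GDP and 50 uM GDP; results are normalized to ATA and DMSO.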

[2] = biological target: Rap guanine nucleotide exchange factor 3 (Homo sapiens) (UniProt O95398); assay: Confirmatory qHTS for agonist of cAMP-regulated guanine nucleotide exchange factor 3 (EPAC1) (AID 1645881); also: nearly all actives have a fitted effect of over 75% in size; also: potency is read from the fitted curve at half-maximal effect;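 as to activation: EPAC1 catalysed release of BODIPY-GDP from Rap1B seen as fluorescence loss; 100% = effect of cAMP agonist control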
[3] = biological target: Rap guanine nucleotide exchange factor 4 (Homo sapiens) (UniProt Q8WZA2); assay: Confirmatory qHTS for agonist of cAMP-regulated guanine nucleotide exchange factor 4 (EPAC2) (AID 1645884);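 also: nucleotide exchange releases bodipy-GDP from Rap1 and this lowers its fluorescence; nearly all actives have a fitted effect of over 65% in size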; also: potency is read from the fitted curve at half-maximal effect; as to activation: % is scaled to controls: 0 for no effect and ±100 for the full control effect
Chain of Rap guanine nucleotide exchange factor 4 (Homo sapiens) (Q8WZA2 whole entry, looked up): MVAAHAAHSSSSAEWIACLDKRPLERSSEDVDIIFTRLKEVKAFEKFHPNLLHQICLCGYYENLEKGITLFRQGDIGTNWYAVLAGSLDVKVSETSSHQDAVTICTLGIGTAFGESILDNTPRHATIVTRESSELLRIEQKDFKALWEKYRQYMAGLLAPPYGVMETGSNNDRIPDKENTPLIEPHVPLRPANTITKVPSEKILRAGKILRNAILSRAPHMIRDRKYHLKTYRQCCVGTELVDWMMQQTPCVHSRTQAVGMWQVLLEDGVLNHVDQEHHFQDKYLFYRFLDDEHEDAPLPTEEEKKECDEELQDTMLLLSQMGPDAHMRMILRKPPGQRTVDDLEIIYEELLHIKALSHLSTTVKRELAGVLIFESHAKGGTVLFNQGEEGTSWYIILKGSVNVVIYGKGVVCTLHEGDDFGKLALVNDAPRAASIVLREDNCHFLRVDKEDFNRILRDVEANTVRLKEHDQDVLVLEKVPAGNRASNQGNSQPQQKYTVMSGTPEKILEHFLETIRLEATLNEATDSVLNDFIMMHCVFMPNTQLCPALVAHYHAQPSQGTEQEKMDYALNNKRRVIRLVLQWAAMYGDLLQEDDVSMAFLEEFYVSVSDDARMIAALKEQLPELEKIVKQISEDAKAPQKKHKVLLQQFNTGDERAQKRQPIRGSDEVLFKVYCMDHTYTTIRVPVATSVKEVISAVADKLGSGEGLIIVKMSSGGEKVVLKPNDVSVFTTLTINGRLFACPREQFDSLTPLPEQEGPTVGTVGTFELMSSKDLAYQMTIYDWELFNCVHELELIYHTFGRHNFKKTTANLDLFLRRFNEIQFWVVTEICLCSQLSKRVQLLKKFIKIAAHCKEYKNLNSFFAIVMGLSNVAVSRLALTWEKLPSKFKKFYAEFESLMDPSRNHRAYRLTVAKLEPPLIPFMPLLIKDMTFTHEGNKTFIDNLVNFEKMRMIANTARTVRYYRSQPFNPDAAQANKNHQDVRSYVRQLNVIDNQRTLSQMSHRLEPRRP

[4] = biological target: Rap guanine nucleotide exchange factor 4 (Homo sapiens) (UniProt Q8WZA2); assay: Confirmatory qHTS for antagonist of cAMP-regulated guanine nucleotide exchange factor 4 (EPAC2) (AID 1645885); also: nearly all actives have a fitted effect of over 25% in size; also: potency is read from the fitted curve at half-maximal effect; as to activity change, negative = inhibition: % is scaled to controls: 0 for no effect and ±100 for the full control effect
[5] = biological target: Rap guanine nucleotide exchange factor 3 (Homo sapiens) (UniProt O95398); assay: Counterscreen qHTS for antagonist of cAMP-regulated guanine nucleotide exchange factor 3 (EPAC1) (AID 1645888); also: % of control where 0% means no effect
Summary of the method: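 Measured: fluorescence of BODIPY-GDP bound to Rap1B, which falls as exchange proceeds. Conditions include 50 uM competing GDP, 5 and 30 min reads, and a later cAMP challenge for antagonist detection.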

CC1=NN(c2ccccc2)C(=O)C1/C=C1\NC(=S)NC1=O (stereo not given)
inactive: Potency [2] | Potency [3] | Potency [4] | Potency [5]
active: Potency [1] 67.5 µM

CC[C@H]1C(c2ccc(F)cc2)=NN(c2ccccc2)[C@@H]1CO
inactive: Potency [1] | Potency [2] | activation [3] 4.16% [at 17.1 µM, percent relative to cAMP agonist control] | Potency [4] | activity change, negative = inhibition [5] -6.73% [at 30.8 µM]

CCCC(=O)Nc1nnc(SCc2cc(=O)c3ccc(C)cc3[nH]2)s1
inactive: Potency [1] | Potency [2] | Potency [3] | Potency [4] | Potency [5]

Cc1ccc2c(c1)CCCN2C(=O)c1cc(C)c(C)s1
inactive: Potency [1] | Potency [2] | Potency [3] | outcome [4] inactive [at 12.7 µM] | Potency [5]

CN(C)CC/C=C1/c2ccccc2Sc2c(O)cc(Cl)cc21
inactive: Potency [1] | Potency [2] | Potency [3] | Potency [4] | Potency [5]

CCOc1ccc(CCNC(=O)c2ccc3c(=O)[nH]c4c(C(=O)NC(C)C)sc(=S)n4c3c2)cc1
active: Potency [1] 21.3 µM
inactive: Potency [2] | Potency [3] | Potency [4] | Potency [5]

Cc1ccc(C)c(S(=O)(=O)N2CCN(C(=O)CCCc3c[nH]c4ccccc34)CC2)c1
inactive: Potency [1] | Potency [2] | activation [3] 2.96% [at 17.1 µM, percent relative to cAMP agonist control] | Potency [4] | activity change, negative = inhibition [5] -6.79% [at 30.8 µM]

CC(C)C1CC2=C(C(=O)OC(C)(C)O2)C(c2ccc(F)cc2)O1 (stereo not given)
inactive: Potency [1] | Potency [2] | activation [3] 4.14% [at 17.1 µM, percent relative to cAMP agonist control] | Potency [4] | activity change, negative = inhibition [5] -3.34% [at 30.8 µM]

O=C(CSc1nnc(SCc2ccccc2)s1)N/N=C/C=C/c1ccco1
active: Potency [1] 12.6 µM
inactive: Potency [2] | activation [3] 3.41% [at 17.1 µM, percent relative to cAMP agonist control] | Potency [4] | activity change, negative = inhibition [5] -6.93% [at 30.8 µM]

Fc1cc(F)c(F)c(SCn2cc(Br)cn2)c1F
inactive: Potency [1] | Potency [2] | activation [3] 5.6% [at 17.1 µM, percent relative to cAMP agonist control] | Potency [4] | activity change, negative = inhibition [5] -7.43% [at 30.8 µM]

COc1ccc(Br)cc1CN(C)C(=O)c1ccccc1OCc1c(C)noc1C
inactive: Potency [1] | Potency [2] | Potency [3] | Potency [4] | Potency [5]

COc1ccc(C(C(=O)c2ccccc2)c2ccccc2)cc1 (stereo not given)
inactive: Potency [1] | Potency [4] | Potency [5]
active: Potency [2] 100 µM | Potency [3] 50.1 µM

CC1(C)CC(=O)C=C(c2ccc(F)cc2OCc2ccccc2)C1
inactive: Potency [1] | Potency [2] | Potency [3] | Potency [4] | Potency [5]

CN(c1ccc(C(=O)NCc2ccc3c(c2)OCO3)cc1)S(=O)(=O)c1ccccc1
inactive: Potency [1] | Potency [2] | Potency [3] | Potency [4] | Potency [5]

CCCc1cc(C(=O)Nc2ccccc2C(=O)OC)no1
inactive: Potency [1] | Potency [2] | Potency [3] | Potency [4] | Potency [5]

Cc1cccc(N2CCN(c3ccc(C(=O)O)cc3NC(=O)c3ccccc3F)CC2C)c1 (stereo not given)
inactive: Potency [2] | Potency [3] | outcome [4] inactive [at 12.7 µM] | Potency [5]
active: Potency [1] 84.9 µM

O=C(/C=C/c1ccco1)Nc1ccc(Cl)c(-c2nc3cc(Cl)ccc3o2)c1
inactive: Potency [2] | Potency [3] | Potency [4] | Potency [5]
active: Potency [1] 75.7 µM

COc1ccc(S(=O)(=O)N2CCOC23CCN(S(=O)(=O)c2ccc(F)cc2C)CC3)cc1
inactive: Potency [1] | Potency [2] | Potency [3] | Potency [4] | Potency [5]

O=C1OC(c2ccccc2)/C(=C(/O)c2ccccc2)C1=O (stereo not given)
inactive: Potency [1] | Potency [2] | activation [3] 9.85% [at 17.1 µM, percent relative to cAMP agonist control] | Potency [4] | activity change, negative = inhibition [5] -5.63% [at 30.8 µM]

COc1ccc(NC(=O)COc2ccccc2C#N)c(S(=O)(=O)N2CCCCC2)c1
inactive: Potency [1] | Potency [2] | Potency [3] | Potency [4] | Potency [5]

Cc1c(Br)c(=O)oc2c(Br)c(O)c(O)cc12
active: Potency [1] 3.16 µM
inactive: Potency [2] | activation [3] 9.71% [at 17.1 µM, percent relative to cAMP agonist control] | Potency [4] | activity change, negative = inhibition [5] 21.7% [at 30.8 µM]

COc1ccccc1C(=O)NC(=O)Cn1nc(C)c([N+](=O)[O-])c1C
inactive: Potency [1] | Potency [2] | activation [3] 4.27% [at 17.1 µM, percent relative to cAMP agonist control] | Potency [4] | activity change, negative = inhibition [5] 11.7% [at 30.8 µM]

CCCCCn1c(C)c2c(OCC)cccc(=O)c2c1C
inactive: Potency [1] | Potency [2] | activation [3] 7.02% [at 17.1 µM, percent relative to cAMP agonist control] | Potency [4] | activity change, negative = inhibition [5] 23.1% [at 30.8 µM]

CCOC(=O)[C@H]1Nc2ccc(Cl)cc2[C@@H]2[C@H]1C1CC(c3ccccc31)N2C(=O)OCc1ccccc1 (stereo not given in full)
inactive: Potency [1] | Potency [2] | activation [3] 1.97% [at 17.1 µM, percent relative to cAMP agonist control] | Potency [4] | activity change, negative = inhibition [5] 4.44% [at 30.8 µM]

Cc1cc(-c2ccc(Br)s2)nc(-n2cccc2)n1
inactive: Potency [1] | Potency [2] | Potency [3] | Potency [4] | Potency [5]

Cc1ccc(OCCC(=O)OCC(=O)NNC(=O)c2ccccc2)cc1
inactive: Potency [1] | Potency [2] | activation [3] 0.0575% [at 17.1 µM, percent relative to cAMP agonist control] | Potency [4] | activity change, negative = inhibition [5] -6.38% [at 30.8 µM]

CSCCC(NC(=O)c1ccc(Cl)cc1)C(=O)OCC(=O)N1CCCC1=O (stereo not given)
inactive: Potency [1] | Potency [2] | activation [3] 10.4% [at 17.1 µM, percent relative to cAMP agonist control] | Potency [4] | activity change, negative = inhibition [5] 5.02% [at 30.8 µM]

O=S(=O)(c1cc(O)ccc1O)c1cccc2c(S(=O)(=O)c3cc(O)ccc3O)cccc12
inactive: Potency [2] | activation [3] 5.63% [at 17.1 µM, percent relative to cAMP agonist control] | Potency [4] | activity change, negative = inhibition [5] -9.89% [at 30.8 µM]
active: Potency [1] 44.7 µM

Cc1cccc(NC(=O)c2c(NC(=O)C(F)(F)F)sc3c2CCCCC3)c1
inactive: Potency [2] | Potency [3] | Potency [4] | Potency [5]
active: Potency [1] 42.6 µM

COc1cccc(NC(=O)CCNC(=O)Cn2ccc3ccccc3c2=O)c1
inactive: Potency [1] | Potency [2] | Potency [3] | Potency [4] | Potency [5]

CC1(C)Cc2c(C#N)c(N3CCN(C(=O)c4ccccc4Cl)CC3)nc(-c3ccco3)c2CS1
inactive: Potency [2] | Potency [3] | Potency [4] | Potency [5]
active: Potency [1] 26.9 µM

Clc1ccccc1Cn1c(-c2cccs2)nc2ccccc21
inactive: Potency [1] | Potency [2] | Potency [3] | Potency [4] | Potency [5]

COc1ccc(C(=O)c2c(-c3ccc(OC)cc3)oc3ccccc23)cc1
active: Potency [4] 15.1 µM
inactive: Potency [1] | Potency [2] | Potency [3] | Potency [5]

COc1ccc(C2NC(=O)N(C)C3=C2C(=O)N(c2cccc(Cl)c2)C3)cc1 (stereo not given)
inactive: Potency [1] | Potency [2] | Potency [3] | Potency [4] | Potency [5]

COc1ccc(OC)c(N=Cc2c(O)c3ccccc3oc2=O)c1
active: Potency [2] 112 µM | Potency [3] 89.1 µM
inactive: Potency [1] | Potency [4] | Potency [5]

O=C(Nc1ccccc1C(F)(F)F)N1CCC(CN2CCc3ccccc3C2)CC1
inactive: Potency [1] | Potency [2] | Potency [3] | Potency [4] | Potency [5]

COC(=O)c1ccc2nc(C3CCCCC3)c(Cc3cccc(F)c3)n2c1
inactive: Potency [1] | Potency [2] | Potency [3] | Potency [4] | Potency [5]

CC(=NNC(=O)c1ccccc1N)c1ccccc1O
active: Potency [1] 2.51 µM
inactive: Potency [2] | activation [3] 0.484% [at 17.1 µM, percent relative to cAMP agonist control] | Potency [4] | activity change, negative = inhibition [5] -1.34% [at 30.8 µM]

CCc1nc2ccc(C(=O)N(C)Cc3ccccc3)cn2c1N(CC)Cc1cccc(Br)c1
inactive: Potency [1] | Potency [2] | activation [3] 3.66% [at 17.1 µM, percent relative to cAMP agonist control] | Potency [4] | activity change, negative = inhibition [5] -21% [at 30.8 µM]

CCCc1cc(C(=O)Nc2ccccc2SC)no1
inactive: Potency [1] | Potency [2] | Potency [3] | Potency [4] | Potency [5]

Cc1ccc(S(=O)(=O)Nc2ccccc2C=Nc2cccc(C)c2C)cc1
inactive: Potency [1] | Potency [2] | Potency [3] | Potency [4] | Potency [5]

Cc1cccc(C)c1Nc1c(-c2ccccc2F)nc2cccc(C)n12
inactive: Potency [2] | Potency [3] | Potency [4] | Potency [5]
active: Potency [1] 75.7 µM

CC1=NOC(=O)/C1=C\c1ccc(-c2cc(Cl)ccc2Cl)o1
inactive: Potency [2] | Potency [3] | Potency [5]
active: Potency [1] 23.9 µM | Potency [4] 75.7 µM

COc1nc(C)cc(C)c1S(=O)(=O)c1ccccc1C
inactive: Potency [1] | Potency [2] | Potency [3] | Potency [4] | Potency [5]

CC(C)OC1(c2ccccc2)OC(=O)c2ccccc21 (stereo not given)
inactive: Potency [1] | Potency [2] | Potency [3] | Potency [4] | Potency [5]

Cc1ccc(N(Cc2cccs2)C(=O)c2ccccc2)cc1
inactive: Potency [1] | Potency [2] | Potency [3] | Potency [4] | Potency [5]

CCOC(=O)C1=C(N)OC2=C(C(=O)CC(C)(C)C2)C1c1ccc(CC)s1 (stereo not given)
inactive: Potency [1] | Potency [2] | Potency [3] | Potency [4] | Potency [5]

CC(C)Cc1csc(NC(=O)c2ccc(Cl)cc2)c1C(=O)O
inactive: Potency [1] | Potency [2] | activation [3] 0% [at 17.1 µM, percent relative to cAMP agonist control] | Potency [4] | activity change, negative = inhibition [5] -11.2% [at 30.8 µM]
